# According to the supplement of paper PMC3334620:
# In all, about 33,000 sequences were measured (“E-score (-0.5 to 0.5)”: median about -0.041, highest 2% from about 0.37 on). For the sample, the highest values were picked, then their nearest neighbours and some sequences at random.
# Target: T1, Ecm22 (UniProt Q05958)
# T1 sequence: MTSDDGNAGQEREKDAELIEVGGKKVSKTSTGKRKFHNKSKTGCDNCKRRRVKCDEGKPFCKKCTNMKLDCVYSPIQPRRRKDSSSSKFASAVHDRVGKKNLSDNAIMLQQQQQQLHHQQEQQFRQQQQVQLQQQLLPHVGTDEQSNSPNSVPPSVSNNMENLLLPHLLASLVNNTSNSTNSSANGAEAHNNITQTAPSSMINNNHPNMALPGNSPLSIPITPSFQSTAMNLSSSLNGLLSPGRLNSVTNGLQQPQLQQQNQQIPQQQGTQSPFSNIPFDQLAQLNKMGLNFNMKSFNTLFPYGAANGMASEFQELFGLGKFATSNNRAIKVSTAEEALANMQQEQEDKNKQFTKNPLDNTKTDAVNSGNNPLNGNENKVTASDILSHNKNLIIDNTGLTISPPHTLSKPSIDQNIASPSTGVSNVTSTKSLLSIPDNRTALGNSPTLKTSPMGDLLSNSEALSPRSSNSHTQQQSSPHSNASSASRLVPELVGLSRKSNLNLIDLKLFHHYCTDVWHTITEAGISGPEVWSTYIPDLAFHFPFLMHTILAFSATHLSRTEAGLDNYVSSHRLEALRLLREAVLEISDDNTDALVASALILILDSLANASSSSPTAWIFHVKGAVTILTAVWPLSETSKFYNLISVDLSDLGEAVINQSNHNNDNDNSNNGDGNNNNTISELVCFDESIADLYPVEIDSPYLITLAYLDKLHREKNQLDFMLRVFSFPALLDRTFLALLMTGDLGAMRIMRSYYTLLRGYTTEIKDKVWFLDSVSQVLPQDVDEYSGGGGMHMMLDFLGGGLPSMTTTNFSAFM
# Assay: PBM E-score (8-mer binding enrichment) (E-score (-0.5 to 0.5)); higher = stronger / more preferred TF binding
# Settings: protein concentration: 200 nM; construct: GST-full length
# How it was run: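 Masliner-normalised scans of fluorescent anti-GST signal were the basis for scoring. That signal came from GST-tagged yeast transcription factors applied at about 100-200 nM to double-stranded universal all-10-mer Agilent arrays on fresh or once-stripped slides. Each ungapped eight-base word, pooled with its reverse complement, received an E-score from the Universal PBM Analysis Suite.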
row,Sequence,PBM E-score
1,AGGCTCTC,-0.162
2,AAACCACT,-0.153
3,AACCGAAA,0.235
4,CCTCGCTC,0.372
5,CATATATC,0.0903
6,TCGATCAA,0.0228
7,GTGTACTA,0.207
8,GTACGAGA,0.482
9,TAACCCCA,-0.181
10,CATCGTTC,0.428
11,CGTAATGC,0.162
12,AACGACCA,0.424
13,AGCGCACG,0.097
14,CGTACTGA,0.32
15,AACGAATC,0.387
16,CAAGGTGC,-0.235
17,CCTATACG,0.465
18,AAACGGCC,0.29
19,CGTACTTA,0.375
20,ACGAGATC,0.433
21,GGAGCGAC,0.339
22,CCACGACA,-0.0411

row,Sequence,PBM E-score
1,ACGAGGTC,0.389
2,ACAATCCT,-0.0917
3,CTGTTGCC,-0.265
4,ACTTTACA,-0.00715
5,AACGAGGA,0.449
6,CGGCCATC,-0.22
7,CTGCTCTA,0.0645
8,ACCGTTCT,0.135
9,TAGTACAA,0.0161
10,CGGTTCGC,0.151
11,CAGATATC,-0.0887
12,CTACGGCA,0.1
13,ACCTCGTA,0.463
14,TGCGAGCA,0.238
15,AAACTGTG,-0.214
16,ATCGGTTA,0.362
17,CGTGGATC,-0.0292
18,CGTTCATC,0.354
19,ATCGTGCG,0.228
20,AGTCGAAC,0.0504
21,GGTTAAAC,0.116
22,CATCGTAG,0.261

row,Sequence,PBM E-score
1,AGCCGTAC,0.369
2,GTAACCGA,0.332
3,CTATCGTA,0.406
4,GACGTTAA,0.0928
5,CATTTAGC,0.0683
6,AATACGAG,0.457
7,AAGTACGT,0.171
8,GGTCGTGA,-0.0346
9,ACCTACCG,-6e-05
10,GACTTTTA,-0.222
11,AACCCCGT,0.0296
12,CACCTTAC,-0.0784
13,TGCTAACA,-0.0691
14,CGCCGTAG,0.119
15,ACCGACGT,0.329
16,GATCCCGC,0.0461
17,AGCTAACA,-0.248
18,TAATCGAA,0.134
19,ATCATACG,0.404
20,CATACGCA,0.216
21,AGTTGTCA,-0.0616
22,CCTTTTCC,0.055

row,Sequence,PBM E-score
1,GACCGTAC,0.362
2,ATTAAACG,0.449
3,AACGAAAT,0.4
4,GACGTTTA,0.303
5,CTATTCGA,0.0817
6,GGAAAATA,0.0993
7,GCTAACGA,0.281
8,AGCTGCCA,-0.171
9,CTCGTTGA,0.277
10,GGTTGGAC,-0.241
11,ATCTTTGA,-0.00074
12,ACACGACT,0.117
13,CTGCACAA,-0.214
14,ACACGAAT,0.217
15,GATCGTGC,0.0469
16,ACCGTAGC,0.163
17,CAGGAAAA,-0.019
18,ATTGTACG,0.431
19,CTACGGTC,0.0518
20,CACCACAG,-0.132
